Molecules are shown by their SMILES. Activity calls are given as the source filed them. How the source made its calls: active means hit-call score of the fitted dose curve at least 0.9, where 1 is the maximum; inactive means score below 0.9.

Assay [1] in a line: ATG_DR4_LXR_CIS: Attagene CIS-FACTORIAL HepG2 Assay for human Liver X Receptor (LXR), DR4 submotif (AID 2282929). The settings on record: HepG2 Attagene DR4 cis-reporter, mRNA transcription; AC50: actives raise or lower the signal unless noted; outcome: actives raise or lower the signal unless noted. Put shortly:
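HepG2 cells transiently transfected with cis-promoter-driven multiplexed reporter units (DR4 element) were dosed for 24 h. Reporter mRNA was quantified by RT-PCR, fluorescent primer extension, HpaI digestion and capillary electrophoresis; bidirectional fitting versus DMSO baseline.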

The target of assay [2] is Aryl hydrocarbon receptor (Homo sapiens) (UniProt P35869). In words: ATG_Ahr_CIS: Attagene CIS-FACTORIAL HepG2 Assay for human Aryl Hydrocarbon Receptor (Ahr) (AID 2282930). Particulars: HepG2 AhR cis-factorial reporter transcription; actives raise or lower the signal. Put shortly:
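HepG2 cells transiently transfected with cis-element-driven multiplexed reporter transcription units; endogenous transcription factor activity measured as reporter mRNA 24 h after dosing. RT-PCR, 6-FAM labelling, HpaI digestion, capillary electrophoresis; bidirectional fitting versus DMSO baseline.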

Assay [3] in a line: ATG_AP_1_CIS: Attagene CIS-FACTORIAL HepG2 Assay for human Activator Protein 1 (AP-1) (AID 2282931). The settings on record: HepG2 Attagene cis-factorial AP-1 reporter mRNA; actives raise or lower the signal. The gist of the method: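 HepG2 cells transiently transfected with cis-element-driven multiplex reporter units; 24 h compound exposure. Reporter mRNA quantified by RT-PCR, FAM-labelled fragments resolved by capillary electrophoresis; bidirectional fit versus DMSO baseline.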

Assay [4] is described as follows: ATG_AP_2_CIS: Attagene CIS-FACTORIAL HepG2 Assay for human Activator Protein 2 (AP-2) (AID 2282932). The settings on record: HepG2 AP-2 cis-reporter, Attagene transcription factor profiling; AC50: actives raise or lower the signal unless noted; outcome: actives raise or lower the signal unless noted. Put shortly:
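Cells (HepG2) transfected with promoter-driven reporter constructs, treated 24 h. Total RNA reverse-transcribed, reporter cDNA PCR-amplified, FAM-labelled by primer extension, digested, resolved by capillary electrophoresis. Activity fitted both directions versus DMSO.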

The nature of assay [5]: ATG_BRE_CIS: Attagene CIS-FACTORIAL HepG2 Assay for human Bone Morphogenetic Protein (BMP) Response Element (BRE) (AID 2282933). Particulars: HepG2 BMP response element reporter, Attagene transcription factor profiling; actives raise or lower the signal. Put shortly: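 Fluorescence-labelled reporter cDNA fragments, separated by capillary electrophoresis, gave the signal for this component of a 52-readout multiplex. HepG2 cells were transfected, exposed to chemicals for 24 h, and compared with DMSO using bidirectional fitting.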

For assay [6], the target named is Retinoic acid receptor alpha (Homo sapiens) (UniProt P10276). Put plainly: ATG_DR5_RAR_CIS: Attagene CIS-FACTORIAL HepG2 Assay for human Retinoic Acid Receptor Alpha (RARE), DR5 submotif (AID 2282934).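 On AC50: reporter responds to endogenous RAR alpha beta and gamma in HepG2 not RARA alone.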 Particulars: HepG2 Attagene cis-factorial RARE DR5 reporter, mRNA; actives raise or lower the signal. The gist of the method: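 HepG2 cells transiently transfected with multiplexed reporter units under cis (DR5 RARE) promoters, so endogenous transcription factor activity is measured. After 24 h compound exposure, reporter mRNA is quantified by RT-PCR with fluorescent labelling and capillary electrophoresis; bidirectional fitting versus DMSO.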
Chain of Retinoic acid receptor alpha (Homo sapiens) (P10276 whole entry, looked up): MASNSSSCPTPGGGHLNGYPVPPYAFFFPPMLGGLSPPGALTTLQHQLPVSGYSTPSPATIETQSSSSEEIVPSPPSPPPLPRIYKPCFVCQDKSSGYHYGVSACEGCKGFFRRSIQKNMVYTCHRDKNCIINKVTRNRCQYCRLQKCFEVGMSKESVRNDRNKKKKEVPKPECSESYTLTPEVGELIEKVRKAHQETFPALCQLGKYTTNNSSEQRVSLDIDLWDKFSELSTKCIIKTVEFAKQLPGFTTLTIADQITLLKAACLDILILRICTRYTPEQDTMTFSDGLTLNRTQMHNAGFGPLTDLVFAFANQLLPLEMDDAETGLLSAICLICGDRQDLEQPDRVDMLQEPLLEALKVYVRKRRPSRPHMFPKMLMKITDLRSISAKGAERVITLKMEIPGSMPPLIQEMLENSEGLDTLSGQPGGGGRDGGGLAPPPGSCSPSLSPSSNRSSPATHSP

Assay [7] concerns the target Transcription factor E2F1 (Homo sapiens) (UniProt Q01094). Put plainly: ATG_E2F_CIS: Attagene CIS-FACTORIAL HepG2 Assay for human E2F Transcription Factor 1 (AID 2282935). Particulars: HepG2 Attagene cis-reporter, E2F reporter RNA transcripts; actives raise or lower the signal. The gist of the method: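 First, HepG2 cells were transfected with reporter transcription units. Next, they were dosed for 24 h. Then RNA was isolated, converted to cDNA, PCR-amplified, FAM-labeled, HpaI-digested and analyzed by capillary electrophoresis.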

Assay [8] is described as follows: ATG_E_Box_CIS: Attagene CIS-FACTORIAL HepG2 Assay for human Enhancer Box (E-box) (AID 2282936). The settings on record: HepG2 E-box cis-reporter transcription, actives raise or lower the signal. Put shortly:
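Endogenous transcription factor activity was sensed in human HepG2 liver cells through transfected cis-promoter reporter units. After 24 h of dosing, total RNA was reverse-transcribed and reporter cDNA resolved by capillary electrophoresis.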

A short description of assay [9]: ATG_M_61_CIS: Attagene CIS-FACTORIAL HepG2 Assay for M61 Transcription Factor (Internal Marker) (AID 2282937). The settings on record: HepG2 Attagene CIS-FACTORIAL M61 internal marker reporter; actives raise or lower the signal. The gist of the method: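 HepG2 cells transiently transfected with cis-element-driven multiple reporter transcription units, dosed for 24 h. Reporter mRNA measured by RT-PCR, 6-FAM primer-extension labelling, HpaI digestion and capillary electrophoresis; bidirectional fit versus DMSO baseline.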

Assay [10] can be described thus: ATG_EGR_CIS: Attagene CIS-FACTORIAL HepG2 Assay for human Early Growth Response 1 (EGR1) (AID 2282938). Particulars: HepG2 Attagene CIS-FACTORIAL EGR reporter mRNA; actives raise or lower the signal. Put shortly:
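HepG2 cells transiently transfected with cis-promoter-driven multiplexed reporter transcription units; reporter mRNA measured 24 h after compound dosing by RT-PCR, 6-FAM primer extension, HpaI digestion and capillary electrophoresis. Bidirectional fit versus DMSO baseline.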

Assay [11] is described as follows: ATG_ERE_CIS: Attagene CIS-FACTORIAL HepG2 Assay for Estrogen Response Element (ERE) (AID 2282940). Particulars: HepG2 ERE cis-reporter, Attagene RNA transcript; actives raise or lower the signal. Put shortly: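 After a 24 h chemical treatment, RNA from reporter-transfected HepG2 cells is reverse-transcribed, PCR-amplified and fluorescently labelled. Fragments separated by capillary electrophoresis give reporter signal; DMSO serves as negative control.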

Assay [12] in a line: ATG_Ets_CIS: Attagene CIS-FACTORIAL HepG2 Assay for human Erythroblast Transformation Specific (ETS) (AID 2282941). Particulars: HepG2 ETS cis-reporter transcription; AC50: actives raise or lower the signal unless noted; outcome: actives raise or lower the signal unless noted. The gist of the method: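 RT-PCR/capillary electrophoresis fluorescence read-out of reporter mRNA; HepG2 transient multi-reporter transfection; 24 h compound exposure; gain or loss of signal fitted bidirectionally relative to DMSO.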

Assay [13] concerns the target Hepatocyte nuclear factor 3-beta (Homo sapiens) (UniProt Q9Y261). Put plainly: ATG_FoxA2_CIS: Attagene CIS-FACTORIAL HepG2 Assay for human Forkhead box A2 (FOXA2) (AID 2282942). Particulars: HepG2 cis-reporter transcription factor activity, 24 h; actives raise or lower the signal. The gist of the method:
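HepG2 cells transiently transfected with multiple cis-regulated reporter transcription units, dosed for 24 h. Reporter mRNA measured by RT-PCR, 6-FAM labelling, HpaI digestion and capillary electrophoresis; bidirectional fitting against DMSO baseline.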

The nature of assay [14]: ATG_FoxO_CIS: Attagene CIS-FACTORIAL HepG2 Assay for human Forkhead box O (FoxO) (AID 2282943). The settings on record: HepG2 Attagene cis-reporter, FoxO element, mRNA; actives raise or lower the signal. The gist of the method: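 HepG2 cells transiently transfected with cis-promoter-driven multiple reporter transcription units; 24 h after chemical dosing, reporter mRNA quantified by RT-PCR, fluorescent primer extension, HpaI digestion and capillary electrophoresis. Bidirectional fitting versus DMSO baseline.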

Assay [15] is described as follows: ATG_GATA_CIS: Attagene CIS-FACTORIAL HepG2 Assay for human GATA Binding Protein (AID 2282944). Particulars: HepG2 GATA cis-element reporter, Attagene multiplex mRNA; actives raise or lower the signal. Put shortly: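 Cells: HepG2, transiently transfected with cis-regulated reporter transcription units. Exposure: 24 h. Detection: RT-PCR plus capillary electrophoresis of FAM-labeled fragments. Analysis: bidirectional, DMSO as baseline.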

A short description of assay [16]: ATG_GLI_CIS: Attagene CIS-FACTORIAL HepG2 Assay for human Zinc Finger Protein GLI1 (AID 2282945). The settings on record: HepG2, Attagene cis-factorial reporter mRNA, GLI element; actives raise or lower the signal. The gist of the method: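 HepG2 cells transiently transfected with cis-promoter multiplexed reporter units report endogenous transcription factor activity. After 24 h chemical exposure, reporter mRNA was quantified by RT-PCR, 6-FAM labelling, HpaI digestion and capillary electrophoresis, with bidirectional fitting against DMSO.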

For assay [17], the target named is Bile acid receptor (Homo sapiens) (UniProt Q96RI1). In words: ATG_IR1_CIS: Attagene CIS-FACTORIAL HepG2 Assay for human Nuclear Receptor Subfamily 1 Group H Member 4 (NR1H4), IR1 submotif (AID 2282946). The settings on record: IR1 reporter transcription, actives raise or lower the signal. Put shortly: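 Readout: reporter transcript levels by RT-PCR with fluorescent capillary electrophoresis, from HepG2 cells transiently transfected with multiplexed cis-regulated reporters and dosed 24 h. Gain- or loss-of-signal fitted versus DMSO negative control.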
Chain of Bile acid receptor (Homo sapiens) (Q96RI1 whole entry, looked up): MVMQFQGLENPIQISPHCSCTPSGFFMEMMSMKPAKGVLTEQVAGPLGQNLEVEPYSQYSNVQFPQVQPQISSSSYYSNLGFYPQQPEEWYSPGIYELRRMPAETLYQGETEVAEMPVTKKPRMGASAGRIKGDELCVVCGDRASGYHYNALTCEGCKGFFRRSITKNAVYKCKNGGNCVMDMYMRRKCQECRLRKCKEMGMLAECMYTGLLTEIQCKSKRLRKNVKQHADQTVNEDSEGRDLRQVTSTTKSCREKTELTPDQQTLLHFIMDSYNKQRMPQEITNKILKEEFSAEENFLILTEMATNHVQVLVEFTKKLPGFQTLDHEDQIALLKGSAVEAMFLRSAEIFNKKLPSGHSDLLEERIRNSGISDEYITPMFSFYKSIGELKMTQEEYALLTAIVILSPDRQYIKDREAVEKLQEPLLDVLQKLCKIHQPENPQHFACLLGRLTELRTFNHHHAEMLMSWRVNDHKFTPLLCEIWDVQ

A short description of assay [18]: ATG_GRE_CIS: Attagene CIS-FACTORIAL HepG2 Assay for human Glucocorticoid Response Elements (GRE) (AID 2282947). The settings on record: HepG2 GRE cis-reporter, Attagene multiplex mRNA; AC50: actives raise or lower the signal unless noted; outcome: actives raise or lower the signal unless noted. Put shortly:
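Cells (HepG2) bearing transfected cis-promoter reporter transcription units were treated with chemical for 24 hours. Reporter mRNA was measured via RT-PCR with capillary electrophoresis, and activity was fitted in both directions relative to DMSO.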

Assay [19] in a line: ATG_ISRE_CIS: Attagene CIS-FACTORIAL HepG2 Assay for human Interferon Regulatory Factor 1 (IRF1) binding to an Interferon-Stimulated Response Element (ISRE) (AID 2282948). Particulars: HepG2 ISRE cis-reporter (Attagene), mRNA transcription readout; actives raise or lower the signal. The gist of the method: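 Read-out: fluorescent RT-PCR products resolved by capillary electrophoresis, reporting endogenous transcription factor activity via ISRE-driven reporter mRNA in transfected HepG2 cells dosed for 24 h; gain or loss fitted relative to DMSO.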

Assay [20] is described as follows: ATG_M_19_CIS: Attagene CIS-FACTORIAL HepG2 Assay for M19 Transcription Factor (Internal Marker) (AID 2282939). The settings on record: HepG2 Attagene CIS-FACTORIAL M19 internal marker reporter; actives raise or lower the signal. The gist of the method: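 HepG2, MRTU transient transfection, 24 h dosing. Total RNA → RT-PCR → 6-FAM primer extension → HpaI digest → CE fluorescence. Bidirectional curve fit, DMSO negative control.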

Chain of Aryl hydrocarbon receptor (Homo sapiens) (P35869 whole entry, looked up): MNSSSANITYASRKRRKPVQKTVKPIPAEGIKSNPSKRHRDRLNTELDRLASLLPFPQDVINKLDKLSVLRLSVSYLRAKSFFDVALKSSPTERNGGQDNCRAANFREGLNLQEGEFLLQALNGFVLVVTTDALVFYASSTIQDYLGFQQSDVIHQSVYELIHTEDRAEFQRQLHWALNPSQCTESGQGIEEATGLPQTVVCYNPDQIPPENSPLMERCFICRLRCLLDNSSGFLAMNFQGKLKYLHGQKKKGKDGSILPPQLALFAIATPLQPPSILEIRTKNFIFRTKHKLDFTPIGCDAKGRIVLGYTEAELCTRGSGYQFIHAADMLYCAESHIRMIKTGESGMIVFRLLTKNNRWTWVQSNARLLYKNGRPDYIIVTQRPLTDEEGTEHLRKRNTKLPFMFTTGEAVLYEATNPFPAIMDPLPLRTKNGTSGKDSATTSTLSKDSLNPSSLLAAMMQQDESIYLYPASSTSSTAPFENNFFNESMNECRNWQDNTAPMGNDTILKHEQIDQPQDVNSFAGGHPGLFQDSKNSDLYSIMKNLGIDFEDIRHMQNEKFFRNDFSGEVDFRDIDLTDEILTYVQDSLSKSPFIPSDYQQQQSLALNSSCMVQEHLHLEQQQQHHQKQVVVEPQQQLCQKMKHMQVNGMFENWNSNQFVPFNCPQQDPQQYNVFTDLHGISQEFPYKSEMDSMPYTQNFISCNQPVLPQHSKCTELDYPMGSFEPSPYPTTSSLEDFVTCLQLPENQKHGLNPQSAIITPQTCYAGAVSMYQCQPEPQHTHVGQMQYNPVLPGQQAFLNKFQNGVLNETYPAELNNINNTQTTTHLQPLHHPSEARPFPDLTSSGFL
Chain of Transcription factor E2F1 (Homo sapiens) (Q01094 whole entry, looked up): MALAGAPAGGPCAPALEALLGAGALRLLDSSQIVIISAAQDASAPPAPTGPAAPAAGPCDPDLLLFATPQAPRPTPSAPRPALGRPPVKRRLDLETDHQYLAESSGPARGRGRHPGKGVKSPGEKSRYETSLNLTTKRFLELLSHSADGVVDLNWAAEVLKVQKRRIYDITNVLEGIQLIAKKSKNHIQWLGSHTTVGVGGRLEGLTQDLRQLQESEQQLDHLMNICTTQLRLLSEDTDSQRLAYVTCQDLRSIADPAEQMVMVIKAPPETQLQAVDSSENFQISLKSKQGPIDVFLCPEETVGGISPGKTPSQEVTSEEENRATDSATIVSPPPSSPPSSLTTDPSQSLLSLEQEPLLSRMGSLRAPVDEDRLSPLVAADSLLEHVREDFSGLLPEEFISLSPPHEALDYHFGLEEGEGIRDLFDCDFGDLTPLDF
Chain of Hepatocyte nuclear factor 3-beta (Homo sapiens) (Q9Y261 whole entry, looked up): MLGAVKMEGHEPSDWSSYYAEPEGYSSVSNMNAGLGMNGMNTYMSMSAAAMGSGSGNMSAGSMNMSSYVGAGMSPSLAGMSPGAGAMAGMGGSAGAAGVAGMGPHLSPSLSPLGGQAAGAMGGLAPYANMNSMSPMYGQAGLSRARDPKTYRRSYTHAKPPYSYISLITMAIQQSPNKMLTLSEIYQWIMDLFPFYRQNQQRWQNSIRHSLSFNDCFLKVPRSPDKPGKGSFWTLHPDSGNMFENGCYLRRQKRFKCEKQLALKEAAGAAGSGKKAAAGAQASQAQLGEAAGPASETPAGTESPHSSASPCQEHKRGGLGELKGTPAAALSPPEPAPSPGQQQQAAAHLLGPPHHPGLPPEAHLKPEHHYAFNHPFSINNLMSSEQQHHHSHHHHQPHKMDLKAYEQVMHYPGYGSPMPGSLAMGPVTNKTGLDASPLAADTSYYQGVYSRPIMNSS

As to `CCCCN(C)C`, the molecule was classed as inactive in [1], in assay [2], in assay [3], in assay [4], in assay [5] and in assay [6]. For the same molecule, the molecule was called inactive in assay [7], in [8], in assay [9], in assay [10], in assay [11] and in assay [12]. Further, the outcome in assay [13], in assay [14], in assay [15], in assay [16], in [17] and in [18] was inactive. Moreover, the call in assay [19] was inactive.
Consider `Cc1ccc(S(=O)(=O)O)cc1`, for which the call in assay [1], in assay [2], in assay [3], in assay [4], in [5] and in [6] was inactive. In addition, the result in [7], in [8], in [9], in assay [10], in assay [20] and in [12] was inactive. The result in assay [13], in [14], in [15], in assay [16] and in [19] was inactive.
On to `C=CC(=O)OCC(CO)(COCC(COC(=O)C=C)(COC(=O)C=C)COC(=O)C=C)COC(=O)C=C`, for which the AC50 was 4.59 µM (active) in assay [1]; 11 µM (active) in [6]; 19.6 µM (active) in assay [7]; 2.52 µM (active) in [8]; 3.04 µM (active) in assay [10]; 3.66 µM (active) in assay [14]. Further, the AC50 in assay [19] is 1.29 µM (active). In addition, the result in assay [2], in [3], in assay [4], in [5], in [9] and in assay [11] was inactive. Besides, the result in assay [12], in assay [15], in assay [16], in assay [17] and in [18] was inactive.

By AC50 is commonly meant the concentration at which the activity in the assay is half-maximal.

Values taken from PubChem BioAssay (EPA / NIEHS).
